PubChem BioAssay (NCI)
This is part of a sample that, as a whole, favours compounds with a hit. Of some 83,000 tested, about 20% had one in any assay.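 Assay: single dose, 48 h. Readout: percent growth (0 = no net growth; negative = cell death). Active: <10.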 Activity calls are given as the source filed them.

Columns and labels:
Test in all cases: NCI-60 one-dose screen, 48 h (100 = growth as untreated, 0 = no growth, -100 = all killed)
Conditions in all cases: 10 µM unless noted
[1] = test system: SK-MEL-2 melanoma
[2] = test system: EKVX NSCLC
[3] = test system: SN12C renal
[4] = test system: UO-31 renal
[5] = test system: TK-10 renal
[6] = test system: ACHN renal
[7] = test system: CAKI-1 renal
[8] = test system: A498 renal
[9] = test system: CCRF-CEM leukemia
[10] = test system: MOLT-4 leukemia
[11] = test system: SR leukemia
[12] = test system: RPMI-8226 leukemia
[13] = test system: OVCAR-8 ovarian
[14] = test system: OVCAR-5 ovarian
[15] = test system: OVCAR-4 ovarian
[16] = test system: SK-OV-3 ovarian
[17] = test system: OVCAR-3 ovarian
[18] = test system: HS 578T breast
[19] = test system: NCI/ADR-RES ovarian
[20] = test system: IGROV1 ovarian

Measured: growth

CC(C)(C)c1cn2cccc(C(=O)N3CCN(CC(=O)Nc4ccc(Cl)cc4C(=O)c4ccccc4Cl)CC3)c2n1
inactive: [1] 65.4% | [2] 40.8% | [3] 72.6% | [4] 47% | [5] 69% | [6] 44.8% | [7] 67.5% | [9] 27.9% | [10] 16.4% | [11] 13.2% | [12] 24.1% | [13] 51% | [14] 75.1% | [15] 50.6% | [16] 91.4% | [17] 75.7% | [18] 32.2% | [19] 39.5%
active: [8] -0.735%

Nc1nn2cc(-c3ccc(Cl)s3)nc2c2ccccc12
inactive: [1] 49.9% | [2] 86.7% | [3] 91.9% | [4] 67.1% | [5] 113% | [6] 79.6% | [7] 74.6% | [8] 59.5% | [9] 76.8% | [10] 44.4% | [11] 49.7% | [12] 92% | [13] 105% | [14] 79.1% | [15] 87.5% | [16] 103% | [20] 44.7% | [17] 77.8% | [18] 96.7% | [19] 86.7%

CCOP(=O)(CCN1CCN(CCCCCOc2cc3c(cc2OC)C(=O)N2CCC[C@H]2C=N3)CC1)OCC
inactive: [1] 33.6% | [2] 98.2% | [3] 79% | [4] 28.3% | [5] 148% | [6] 99.9% | [7] 57.3% | [8] 89.2% | [9] 11% | [10] 19.9% | [11] 28.7% | [13] 83.4% | [14] 106% | [15] 87.8% | [16] 118% | [17] 119% | [18] 84.5% | [19] 88.5%
active: [12] -10.5% | [20] -26%

CCCCOc1nc2c(C)cccc2cc1C1CNC(=O)c2ccccc2N1 (centres undefined)
inactive: [1] 62.8% | [2] 61.9% | [3] 70.9% | [4] 67.8% | [5] 98.7% | [6] 66.3% | [7] 52.1% | [8] 55.3% | [9] 34.3% | [10] 39% | [11] 18.1% | [12] 57.5% | [13] 81.2% | [14] 112% | [15] 71.7% | [16] 69.2% | [17] 20% | [18] 69.7% | [19] 51.3%

CCCC1OC(c2ccc(C(C)C)cc2)OCC1CC (centres undefined)
inactive: [1] 98.4% | [2] 101% | [3] 105% | [4] 101% | [5] 97.1% | [6] 99.5% | [7] 90.9% | [8] 94.4% | [9] 95.9% | [10] 93.3% | [11] 91.7% | [12] 104% | [13] 96.7% | [14] 101% | [15] 112% | [16] 85.5% | [20] 112% | [17] 107% | [19] 105%

COc1ccc(/C=C/C(=O)OCC(=O)NNC(=O)c2ccccc2)cc1OC
inactive: [1] 68.6% | [2] 84.4% | [3] 101% | [4] 80.9% | [5] 121% | [6] 90.2% | [7] 83.5% | [8] 93% | [9] 93.8% | [10] 70.1% | [11] 71.8% | [12] 79.7% | [13] 102% | [14] 113% | [15] 101% | [16] 113% | [20] 87.8% | [17] 99.8% | [18] 103% | [19] 116%

COc1ccc2c(c1)NC(=O)CN2c1nc(C)nc2ccccc12
inactive: [1] 23.5% | [2] 30.1% | [3] 24.7% | [4] 26.8% | [5] 14.8% | [6] 26.9% | [7] 29.3% | [9] 37.2% | [10] 23.7% | [11] 18.8% | [12] 45.2% | [13] 12.5% | [14] 51.5% | [15] 45.5% | [16] 31.3% | [20] 18.8% | [18] 40% | [19] 14%
active: [8] -4.89% | [17] -13.9%

O=c1cc(C2NCCc3c2[nH]c2ccccc32)c2c(ccc3ccccc32)o1 (centres undefined)
active: [16] 5.15%
inactive: [1] 36.2% | [2] 75.3% | [3] 87.5% | [4] 26.2% | [5] 71.7% | [6] 31.7% | [7] 15.5% | [8] 46.3% | [9] 77.8% | [10] 75.1% | [11] 51.3% | [12] 73.6% | [13] 60.1% | [14] 78.3% | [15] 62.3% | [20] 33.4% | [17] 95.1% | [18] 55.9% | [19] 78.7%

O=C(Nc1ccc(I)cc1)c1cc([N+](=O)[O-])ccc1O
active: [1] -0.392% | [8] -27.9%
inactive: [2] 39.7% | [3] 34.3% | [4] 22.5% | [5] 40% | [6] 48.8% | [7] 30.9% | [9] 28.4% | [10] 18.8% | [11] 36.6% | [12] 10.1% | [13] 39.9% | [14] 54.8% | [15] 30.3% | [16] 38.6% | [20] 39.6% | [17] 18.3% | [18] 16.1% | [19] 29.1%

COc1ncc(-c2ccc3ncnc(Nc4cccc(Cl)c4)c3c2)cc1N(S(C)(=O)=O)S(C)(=O)=O
inactive: [1] 77.4% | [2] 30% | [3] 64.5% | [4] 25.9% | [6] 22% | [7] 26.8% | [8] 49.6% | [9] 86.8% | [10] 69.9% | [11] 92.6% | [12] 55.8% | [13] 73.8% | [14] 43.2% | [15] 77.3% | [16] 52.2% | [17] 54.9% | [18] 49.7% | [19] 72.7%
active: [5] 5.88% | [20] -28.6%

Cc1ccc2nc(SCn3nnc4ccccc4c3=O)[nH]c2c1
inactive: [1] 69.5% | [2] 97.1% | [3] 108% | [4] 73.8% | [5] 196% | [6] 105% | [7] 93.5% | [8] 108% | [9] 102% | [10] 71.2% | [11] 112% | [12] 94.4% | [13] 109% | [14] 89.5% | [15] 78.4% | [16] 103% | [20] 83.7% | [17] 104% | [19] 88.8%

O=C1C2=C(C(=O)c3c(O)ccc(O)c31)N(c1cccnc1)Cc1ccccc1O2
active: [1] -42.6% | [2] 2.08% | [3] -43.8% | [4] -83.5% | [5] -99.2% | [6] -85.4% | [7] -96.2% | [9] -1.32% | [10] -18.5% | [11] -10.1% | [12] -8.47% | [13] 2.92% | [14] -39.6% | [15] -95% | [17] -89.5%
inactive: [8] 99% | [16] 53.8% | [18] 26.1% | [19] 13.4%

COc1ccc(/C=C/C(=O)/C=C/c2cc3ccc(Cl)cc3[nH]c2=O)cc1
active: [11] -0.34%
inactive: [1] 94% | [2] 84.7% | [3] 85.7% | [4] 75.7% | [5] 124% | [6] 88.6% | [7] 93.2% | [8] 92.7% | [9] 56.8% | [10] 65.3% | [12] 19.9% | [13] 81.4% | [14] 108% | [15] 92.9% | [16] 91% | [17] 75.4% | [18] 90.5% | [19] 103%

O=C(Nc1cccc(Cl)c1)c1cc([N+](=O)[O-])ccc1O
inactive: [2] 60.5% | [3] 55.1% | [4] 45.5% | [5] 61% | [6] 59.9% | [7] 52.6% | [9] 46.4% | [10] 35.7% | [11] 57% | [12] 25.4% | [13] 69.3% | [14] 68.8% | [15] 46.1% | [16] 59.8% | [17] 42% | [19] 56%
active: [1] 5.35% | [8] 8.44%

C=C1C(=O)O[C@H]2[C@H]1CC/C(COC(=O)NCc1cc(OC)cc(OC)c1)=C\CC[C@@]1(C)O[C@@H]21
inactive: [1] 23.2% | [2] 40.5% | [8] 68% | [14] 18.1% | [18] 37.1% | [19] 63.4%
active: [3] 7.86% | [4] -58.4% | [5] -1.01% | [6] 5.79% | [7] -15.1% | [9] 2.4% | [10] -3.45% | [11] 3.61% | [12] 5.14% | [13] -9.79% | [15] 9.29% | [17] -76.8%

O=C(Nc1ccc(F)c(Cl)c1)c1n[nH]c(=O)c2ccccc12
inactive: [1] 74.8% | [2] 123% | [3] 98.1% | [4] 106% | [5] 157% | [6] 89.1% | [7] 89.5% | [8] 103% | [9] 105% | [10] 97.2% | [12] 119% | [13] 95.4% | [14] 107% | [15] 96.1% | [16] 119% | [17] 94.6% | [18] 129% | [19] 112%
active: [20] 8.17%
